# Laboratory results reported in the supplement of paper PMC13392028.
# The full ranking holds about 4,100 sequences; the median of “RBNS R-value (6-mer enrichment in protein-bound RNA vs input library)” is about 0.99, and the highest 2% start at about 1.4. The sample as a whole holds a higher share of the highest values than the screen did.
# Test system: PfIESI-1 RRM domain (Plasmodium falciparum ortholog aa 875-1232, GST fusion)
# Assay: RBNS R-value (6-mer enrichment in protein-bound RNA vs input library) (ratio); higher = stronger binding preference; the methods of the paper give 50 / 100 / 500 nM protein instead
# Method in brief: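 A random 40-mer in vitro transcribed RNA library was incubated at room temperature with purified GST-tagged RNA-recognition-motif regions of orthologues from three Plasmodium species, expressed in E. coli. After capture on glutathione magnetic agarose beads and three washes, bound RNA and input were reverse transcribed and sequenced on a MiSeq. The R-value reports each motif's enrichment in bound RNA over input via the Burge lab pipeline. Motifs were 6-mers from one replicate.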
sequence,measurement,setting,value
GGCCCG,RBNS R-value,protein concentration: 250 nM,1.26
same,RBNS R-value,protein concentration: 500 nM,1.11
same,RBNS R-value,protein concentration: 1000 nM,1.23
CAUGCC,RBNS R-value,protein concentration: 250 nM,1.04
same,RBNS R-value,protein concentration: 500 nM,0.974
same,RBNS R-value,protein concentration: 1000 nM,1.05
CGAGGC,RBNS R-value,protein concentration: 250 nM,1.15
same,RBNS R-value,protein concentration: 500 nM,1.08
same,RBNS R-value,protein concentration: 1000 nM,1.17
AAUUAA,RBNS R-value,protein concentration: 250 nM,0.748
same,RBNS R-value,protein concentration: 500 nM,0.862
same,RBNS R-value,protein concentration: 1000 nM,0.797
GCCUGC,RBNS R-value,protein concentration: 250 nM,1.12
same,RBNS R-value,protein concentration: 500 nM,1
same,RBNS R-value,protein concentration: 1000 nM,1.06
CAUGGC,RBNS R-value,protein concentration: 250 nM,1.03
same,RBNS R-value,protein concentration: 500 nM,0.999
same,RBNS R-value,protein concentration: 1000 nM,1.03
AAUGGG,RBNS R-value,protein concentration: 250 nM,1.03
same,RBNS R-value,protein concentration: 500 nM,1.06
same,RBNS R-value,protein concentration: 1000 nM,1.03
AUGUGA,RBNS R-value,protein concentration: 250 nM,1.15
same,RBNS R-value,protein concentration: 500 nM,1.26
same,RBNS R-value,protein concentration: 1000 nM,1.14
GCCCGC,RBNS R-value,protein concentration: 250 nM,1.24
same,RBNS R-value,protein concentration: 500 nM,1.09
same,RBNS R-value,protein concentration: 1000 nM,1.2
AUUUGU,RBNS R-value,protein concentration: 250 nM,0.92
same,RBNS R-value,protein concentration: 500 nM,0.975
same,RBNS R-value,protein concentration: 1000 nM,0.913
CUCUAC,RBNS R-value,protein concentration: 250 nM,0.858
same,RBNS R-value,protein concentration: 500 nM,0.793
same,RBNS R-value,protein concentration: 1000 nM,0.813
GUAAUU,RBNS R-value,protein concentration: 250 nM,0.943
same,RBNS R-value,protein concentration: 500 nM,0.984
same,RBNS R-value,protein concentration: 1000 nM,0.95
ACCUGA,RBNS R-value,protein concentration: 250 nM,1.51
same,RBNS R-value,protein concentration: 500 nM,1.48
same,RBNS R-value,protein concentration: 1000 nM,1.37
CACGUU,RBNS R-value,protein concentration: 250 nM,0.886
same,RBNS R-value,protein concentration: 500 nM,0.866
same,RBNS R-value,protein concentration: 1000 nM,0.874
GGAUCC,RBNS R-value,protein concentration: 250 nM,1.04
same,RBNS R-value,protein concentration: 500 nM,0.978
same,RBNS R-value,protein concentration: 1000 nM,1.05
GCGAUU,RBNS R-value,protein concentration: 250 nM,1.23
same,RBNS R-value,protein concentration: 500 nM,1.24
same,RBNS R-value,protein concentration: 1000 nM,1.15
UGGCUU,RBNS R-value,protein concentration: 250 nM,1.01
same,RBNS R-value,protein concentration: 500 nM,0.984
same,RBNS R-value,protein concentration: 1000 nM,0.967
AUGAUA,RBNS R-value,protein concentration: 250 nM,1.84
same,RBNS R-value,protein concentration: 500 nM,2.08
same,RBNS R-value,protein concentration: 1000 nM,1.63
GAUUAG,RBNS R-value,protein concentration: 250 nM,1.3
same,RBNS R-value,protein concentration: 500 nM,1.4
same,RBNS R-value,protein concentration: 1000 nM,1.25
CACCUA,RBNS R-value,protein concentration: 250 nM,1.09
same,RBNS R-value,protein concentration: 500 nM,1.01
same,RBNS R-value,protein concentration: 1000 nM,1.01
CCCGGC,RBNS R-value,protein concentration: 250 nM,1.27
same,RBNS R-value,protein concentration: 500 nM,1.14
same,RBNS R-value,protein concentration: 1000 nM,1.24
GCCCGU,RBNS R-value,protein concentration: 250 nM,1.17
same,RBNS R-value,protein concentration: 500 nM,1.07
same,RBNS R-value,protein concentration: 1000 nM,1.13
